Where “and” joins values, the source holds several entries; their conditions need not be identical. Identical values can stand only once. Unmarked numbers belong to inactive results. Inconclusive results are not listed. Calls of active or inactive are those of the source. Unless noted, calls come from the whole dose curve; as a rule, active = well fitted curve in either direction with a large enough effect (not every such curve was filed as active); inconclusive = small, poorly fitted or top-dose-only effect, or another doubt; inactive = flat fitted curve, though single readings scatter.

Test [1] can be described thus: AP1 Signaling Pathway (AID 357).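 Note: ME-180 reporter cells stimulated with EGF at its EC50 level; % is set by controls: 0 for no effect and ±100 for the full control effect.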 The gist of the method: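 First, ME-180 AP-1-bla cells were cultured overnight at 37 °C in low-serum Opti-MEM. Next, titrated compounds with EC50 EGF were incubated 5 hours. Finally, CCF4 was added for 2.5 hours and the 460/530 nm ratio recorded.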
Test [2] in a line: NFAT Signaling Pathway (AID 444).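 Note: carbachol stimulus at about its EC50 of 1 µM final; % is set by controls: 0 for no effect and ±100 for the full control effect.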 To be noted: Jurkat NFAT-bla M1, carbachol, beta-lactamase ratio, 5 h; at 38 µM (top of the series) unless noted. In outline:
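Jurkat cells carrying an NFAT-driven β-lactamase reporter and co-transfected muscarinic M1 receptor were treated with compound plus carbachol (1 uM final, an EC50 level) for 5 h at 37 °C. CCF4 loading followed for 1 h at RT; 460/530 nm ratio gave %activity.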

Test [3] can be described thus: Stat Signaling Pathway (AID 446).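 Note: ME-180 cervical cancer cells given 40 pM IL-6 alongside compound; SIE-controlled beta-lactamase reporter measured as 460/530 nm FRET emission ratio; % is set by controls: 0 for no effect and ±100 for the full control effect.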 The conditions noted are these: ME-180 SIE beta-lactamase reporter, IL-6 stimulated, 5 h. The gist of the method: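 Reporter line: ME-180 cervical carcinoma, SIE-beta-lactamase. Treatment: compound with 40 pM IL-6, 5 hrs, 37 C, in low-serum OPTI-MEM with 10 mM HEPES pH 7.3. Detection: 460/530 nm fluorescence.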
Test [4] deals with Glucocorticoid receptor (Homo sapiens) (UniProt P04150). The experiment in a line: GR-GFP Redistribution (AID 450;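 active = compounds whose dose series gives a full or clear partial fitted curve of increased nuclear translocation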; note: potency is the fitted concentration of half-maximal effect). To be noted: U2OS GR-GFP nuclear translocation, laser cytometry, 2 h.
Glucocorticoid receptor (Homo sapiens), sequence (P04150 whole entry, looked up): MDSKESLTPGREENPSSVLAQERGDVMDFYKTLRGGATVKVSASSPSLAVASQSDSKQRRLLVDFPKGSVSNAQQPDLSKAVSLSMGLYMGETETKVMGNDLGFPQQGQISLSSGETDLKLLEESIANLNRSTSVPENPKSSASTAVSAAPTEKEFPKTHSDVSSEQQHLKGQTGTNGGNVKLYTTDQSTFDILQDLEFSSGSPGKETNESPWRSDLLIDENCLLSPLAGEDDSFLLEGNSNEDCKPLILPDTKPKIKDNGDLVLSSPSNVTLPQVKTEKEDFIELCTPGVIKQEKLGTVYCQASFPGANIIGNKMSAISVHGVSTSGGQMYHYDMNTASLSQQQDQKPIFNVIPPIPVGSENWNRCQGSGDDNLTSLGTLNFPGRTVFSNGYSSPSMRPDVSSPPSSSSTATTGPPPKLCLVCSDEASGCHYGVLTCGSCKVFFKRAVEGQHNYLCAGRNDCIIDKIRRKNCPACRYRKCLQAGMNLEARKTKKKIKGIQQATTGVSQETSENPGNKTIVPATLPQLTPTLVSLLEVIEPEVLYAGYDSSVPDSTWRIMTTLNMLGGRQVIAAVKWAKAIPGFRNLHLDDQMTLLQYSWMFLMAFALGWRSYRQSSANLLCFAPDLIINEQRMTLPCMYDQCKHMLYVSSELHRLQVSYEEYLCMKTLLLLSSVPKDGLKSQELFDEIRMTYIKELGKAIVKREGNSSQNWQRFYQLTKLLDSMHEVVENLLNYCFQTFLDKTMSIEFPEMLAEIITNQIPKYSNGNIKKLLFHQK
Test [5] shares this target. Kind of test: GR-EFC Redistribution (AID 451; calls by dose curve; note: potency is the fitted concentration of half-maximal effect). The conditions noted are these: CHO-K1 GR-EFC translocation, beta-gal luminescence, 2 h. The gist of the method:
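CHO-K1 cells stably expressing nuclear-localized β-gal enzyme acceptor and GR fused C-terminally to the enzyme donor fragment; ligand-driven nuclear translocation restores β-gal by complementation. Compounds titrated up to 46 uM final, 2 h at 37 °C; luminescence read.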

For test [6], the target named is Mitogen-activated protein kinase 10 (Mus musculus) (UniProt Q61831). Kind of test: JNK3 AlphaScreen Assay (AID 530).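 Note: kinase came from lysate of stimulated human HepG2 cells; signal reports phosphorylation of biotinylated GST-cJun 1-79 at Ser73 with 10 µM ATP; % is set by controls: 0 for no effect and ±100 for the full control effect.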 In outline: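 Inhibitors reduce antibody binding to phosphorylated biotin-cJun, lowering AlphaScreen luminescence. Lysates from HepG2 cells pre-activated by IL-1beta plus TNF-alpha supplied JNK3; compounds were titrated.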
The target of test [7] is Cytochrome P450 1A2 (Homo sapiens) (UniProt P05177). The experiment in a line: p450-cyp1a2 (AID 410; calls by dose curve; note: potency is the fitted concentration of half-maximal effect;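 for activity change, negative = inhibition: -100% = full effect of reference inhibitor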). The gist of the method:
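20nM CYP1A2 with 100uM Luciferin-ME (at Km) in 100mM KPO4; compound preincubated 10 min, NADPH regeneration added, 60 min at room temperature. Luciferin quantified by luminescence after detection reagent; normalized to 57 uM furafylline.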

The nature of test [8]: Cell Viability - BJ (AID 421; calls by dose curve;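 note: potency is the fitted concentration of half-maximal effect; cells exposed to compound for 40 hours at 37 °C before readout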). To be noted: BJ fibroblast viability, qHTS. The gist of the method: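 Cytotoxicity as drop in intracellular ATP (CellTiter-Glo, 20 min RT) after 40 hr compound exposure of BJ fibroblasts at 37 °C. Titrations scaled between DMSO and 100 uM tamoxifen, Hill-fitted for AC50.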
The nature of test [9]: Cell Viability - Jurkat (AID 426;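 active = dose-dependent loss of cell ATP signal giving a full or clear fitted curve, ranked by lower potency value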; note: potency is the fitted concentration of half-maximal effect). The conditions noted are these: qHTS. The gist of the method: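 Jurkat (Clone E6-1) cells, 5000/well in complete medium, exposed to compounds for 40 hr at 37C; intracellular ATP measured by CellTiter-Glo luminescence after 20 min at room temperature. AC50 from Hill fits.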
Test [10] is described as follows: Cell Viability - Hek293 (AID 427;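 active = compounds whose dose-response curve shows a full or clear partial loss of cell viability, called from curve shape rather than a numeric limit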;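 note: potency is the fitted concentration of half-maximal effect; cells exposed to compound for 40 hours at 37 °C before reading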). To be noted: qHTS. In outline:
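Luminescent ATP content (CellTiter-Glo, 20 min at room temperature) was measured after a 40 hr, 37 °C compound exposure of HEK293 cells. AC50 values came from Hill-equation fits of qHTS concentration-response data normalized to DMSO and 100 uM tamoxifen.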

Test [11] can be described thus: Cell Viability - HepG2 (AID 433; calls by dose curve;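 note: potency is the fitted concentration of half-maximal effect; potency for ATP loss meaning cytotoxicity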). To be noted: qHTS. The gist of the method: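 HepG2 cells, 1500 per well, treated 40 hr at 37 °C in complete medium; viability from intracellular ATP by CellTiter-Glo luminescence. Normalized to DMSO and 100 uM tamoxifen; AC50 from Hill fit of qHTS concentration-response.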
(In general: In qHTS, concentration-response curves come from the screen itself.)

Test [12] can be described thus: Cell Viability - MRC5 (AID 434; calls by dose curve;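 note: potency is the fitted concentration of half-maximal effect; potency reflects cytotoxicity seen as loss of intracellular ATP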). To be noted: MRC5 lung fibroblast viability, qHTS. In outline:
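MRC5 normal human lung fibroblasts (1500/well) were treated with compounds for 40 hr at 37 °C in complete medium, and viable cells were measured as intracellular ATP by CellTiter-Glo luminescence. AC50 came from Hill fits, normalized to DMSO and 100 uM tamoxifen.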

Test [13] in a line: Cell Viability - SK-N-SH (AID 435; calls by dose curve;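 note: potency is the fitted concentration of half-maximal effect; compound exposure lasted 40 h at 37 °C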). The conditions noted are these: SK-N-SH neuroblastoma cell viability qHTS. In outline:
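SK-N-SH neuroblastoma cells (1500/well) treated 40 h at 37 °C in complete medium; viability read as cellular ATP by CellTiter-Glo luminescence. Normalized to DMSO and 100 uM tamoxifen; AC50 from Hill fits of qHTS concentration-response.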

A short description of test [14]: Cell Viability - N2a (AID 540; active = well fitted curve in the direction sought with a large enough effect; an effect the other way counts as inactive or inconclusive;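 note: plate controls were DMSO alone for no effect and tamoxifen control for full effect; nearly all actives have a fitted effect of over 45% in size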). To be noted: N2a mouse neuroblastoma cell viability; activity change, negative = cytotoxicity: at 92.2 µM (top of the series). In outline: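 Mouse neuroblastoma N2a cells, 1500/well, exposed to compounds 40 h at 37 °C in complete medium. Viability measured as cellular ATP by CellTiter-Glo luminescence; AC50 from Hill fits of concentration-response.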

Test [15] can be described thus: Cell Viability - NIH 3T3 (AID 541; active = well fitted curve in the direction sought with a large enough effect; an effect the other way counts as inactive or inconclusive;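 note: plate controls were DMSO alone for no effect and tamoxifen positive control for full effect; nearly all actives have a fitted effect of over 25% in size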). The conditions noted are these: NIH 3T3 cell viability, qHTS; activity change, negative = cytotoxicity: at 92.2 µM (top of the series). The gist of the method: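 Mouse NIH 3T3 fibroblasts, 1000 cells/well, rested 5 hr at 37 °C, then exposed to compound for 40 hr at 37 °C in complete medium. Viability read as intracellular ATP by CellTiter-Glo luminescence; AC50 from Hill-equation fits of concentration-response data.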

Test [16] in a line: Cell Viability - HUV-EC-C (AID 542; active = well fitted curve in the direction sought with a large enough effect; an effect the other way counts as inactive or inconclusive; note: % is set by controls: 0 for no effect and ±100 for the full control effect; nearly all actives have a fitted effect of over 35% in size). In outline:
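HUV-EC-C human vascular endothelial cells, 1000/well, exposed to compound for 40 hr at 37 °C in complete medium. Intracellular ATP was read by CellTiter-Glo luminescence. AC50 came from Hill-equation fits of concentration-response data.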

The nature of test [17]: Cell Viability - H-4-II-E (AID 543; active = well fitted curve in the direction sought with a large enough effect; an effect the other way counts as inactive or inconclusive; note: % is set by controls: 0 for no effect and ±100 for the full control effect; nearly all actives have a fitted effect of over 35% in size). In outline: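 Rat hepatoma H-4-II-E cells, 1500 per well, treated 40 h at 37 °C in complete medium. Cellular ATP read by CellTiter-Glo luminescence; AC50 from Hill fits of concentration-response.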
Test [18] is described as follows: Cell Viability - SH-SY5Y (AID 544; active = well fitted curve in the direction sought with a large enough effect; an effect the other way counts as inactive or inconclusive;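 note: 0% = DMSO alone and -100% = 100 µM tamoxifen; nearly all actives have a fitted effect of over 55% in size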). The gist of the method:
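SH-SY5Y human neuroblastoma cells (1500/well) incubated 5 h, then compound-treated 40 h at 37 °C in complete medium. Viability read as intracellular ATP by CellTiter-Glo luminescence after 20 min; AC50 from Hill-equation fits of qHTS concentration-response.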

The nature of test [19]: Cell Viability - Renal Proximal Tubule (AID 545; active = well fitted curve in the direction sought with a large enough effect; an effect the other way counts as inactive or inconclusive;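 note: 0% = DMSO only and -100% = 100 µM tamoxifen; nearly all actives have a fitted effect of over 40% in size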). To be noted: renal proximal tubule cells viability; activity change, negative = cytotoxicity: at 91.7 µM (top of the series). The gist of the method: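 Rat renal proximal tubule primary cells, 1000/well, exposed to compounds for 40 hr at 37 °C in complete medium; cellular ATP read by CellTiter-Glo luminescence. AC50 from concentration-response fitted with standard Hill equation.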

Where [20] appears, read: at 38 µM (top of the series) unless noted.

Cytochrome P450 1A2 (Homo sapiens), sequence (P05177 whole entry, looked up): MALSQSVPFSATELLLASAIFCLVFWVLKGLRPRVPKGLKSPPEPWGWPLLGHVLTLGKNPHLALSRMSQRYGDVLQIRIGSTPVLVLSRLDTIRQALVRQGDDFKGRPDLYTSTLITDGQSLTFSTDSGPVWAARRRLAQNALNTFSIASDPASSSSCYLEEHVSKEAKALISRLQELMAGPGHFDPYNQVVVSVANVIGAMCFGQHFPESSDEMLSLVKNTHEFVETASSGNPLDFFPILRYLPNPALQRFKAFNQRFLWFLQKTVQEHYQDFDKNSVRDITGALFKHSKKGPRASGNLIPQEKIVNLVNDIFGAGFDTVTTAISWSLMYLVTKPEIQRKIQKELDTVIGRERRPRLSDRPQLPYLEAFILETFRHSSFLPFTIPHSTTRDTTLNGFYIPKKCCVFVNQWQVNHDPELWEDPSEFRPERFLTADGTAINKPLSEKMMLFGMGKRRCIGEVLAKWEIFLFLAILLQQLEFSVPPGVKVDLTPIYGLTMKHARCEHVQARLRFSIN

On to `C[N+](C)(C)CCOC(=O)CBr`, for which the result in test [1] and in [6] was inactive. Also, the activity change, negative = inhibition in test [2] was 13.9%. In addition, in [3] (setting [20]), the activity, negative = inhibition is -5.3%. In addition, the Potency in [4] and in test [5] was over 46 µM throughout.
In the case of `C[N+]1(C)CCN(c2ccccc2)CC1`, in test [1], the compound was called inactive. Also, the Potency entry in test [7] was “inactive”. Further, the activity, negative = inhibition in [3] (at 17.2 µM (top of the series)) is -10%; in [3] (at 38 µM (top of the series)), -4.82%. Further, the Potency in test [4] was > 46 µM and > 20.6 µM; in test [5], over 46 µM.
As to `O=C(O)c1cc[c]([Hg][Cl])cc1`, the call in test [1] and in test [6] was inactive. The Potency was 3.16 µM (active) in test [7], over 46 µM in test [4] and over 46 µM in [5]. Moreover, in test [3] (setting [20]), the activity, negative = inhibition is -0.208%.
For the compound `CNC(=O)OCC[N+](C)(C)C`, the result in [1] and in [6] was inactive. Also, in [7], the Potency entry was “inactive”. For the same compound, the activity change, negative = inhibition in [2] was 3.8%. For the same compound, the Potency in test [4] and in test [5] was over 46 µM each time.
Turning to `CCCN(CCC)CCc1ccc(O)c(O)c1`, the outcome in [1] and in [6] was inactive. Besides, the activity change, negative = inhibition in test [2] was -10.2%. Moreover, in test [3] (setting [20]), the activity, negative = inhibition is -14.3%. The Potency in test [4] and in test [5] was over 46 µM each time.
On to `NCCc1ccc(S(=O)(=O)F)cc1`, for which the call in test [1] was inactive. Besides, the Potency in [7] was 15.8 µM (active); in [4], over 46 µM; in test [5] it was over 46 µM. In test [2], the activity change, negative = inhibition is 2.53%.
Regarding `CC(C)[C@@]1(NC(=O)[C@@H]2C[C@@H]3c4cccc5[nH]cc(c45)C[C@H]3N(C)C2)O[C@@]2(O)[C@@H]3CCCN3C(=O)[C@H](Cc3ccccc3)N2C1=O`, the compound was called inactive in [1]. Besides, the activity change, negative = inhibition in test [2] was -22.9% [at 17.2 µM]. The activity, negative = inhibition in [3] (setting [20]) was -26.4% [at 17.2 µM]. Besides, the Potency in test [4] was over 20.6 µM.
As for `NNC(N)=O`, in [1], the result was inactive. Further, the Potency in test [8], in test [9], in test [10], in test [11], in test [12] and in [13] was over 92 µM in each case. Further, the Potency in test [4] and in [5] was over 46 µM each time. The activity, negative = inhibition in [3] (setting [20]) was 1.85%. The Potency result in test [14], in [15], in test [16], in [17], in [18] and in test [19] was “inactive” in each case.
Take `CC(=O)NBr`: the result in [1] and in test [6] was inactive. For the same compound, the Potency result in test [7] is “inactive”. In addition, the activity change, negative = inhibition in [2] was -0.158%. In addition, the Potency in [4] and in test [5] was over 46 µM throughout.
`CN1[C@@H]2CC[C@H]1CC(OC(=O)C1C=Nc3ccccc31)C2` (stereo partly drawn): the outcome in test [1] was inactive. For the same compound, the activity, negative = inhibition in [3] (setting [20]) is 3.6% [at 17.2 µM].

These data come from PubChem BioAssay (NCATS).
